In PubChem BioAssay AID1903 (Southern Research Specialized Biocontainment Screening …, 2009):
The campaign covered roughly 310,000 compounds. About 1,200 (0.39%) were called active. The rule behind the calls is not given here. These entries were drawn from the full list. Measured potencies and affinities stand elsewhere.

Biological target: Large T antigen (Simian virus 40) (UniProt P03070)
Assay: TAg ATPase/helicase activity blockers – biochemical (AID 1903)
Settings: SV40 large T antigen ATPase/helicase inhibition assay; at 20 µM; active compounds read high

Large T antigen (Simian virus 40), sequence (P03070 whole entry, looked up): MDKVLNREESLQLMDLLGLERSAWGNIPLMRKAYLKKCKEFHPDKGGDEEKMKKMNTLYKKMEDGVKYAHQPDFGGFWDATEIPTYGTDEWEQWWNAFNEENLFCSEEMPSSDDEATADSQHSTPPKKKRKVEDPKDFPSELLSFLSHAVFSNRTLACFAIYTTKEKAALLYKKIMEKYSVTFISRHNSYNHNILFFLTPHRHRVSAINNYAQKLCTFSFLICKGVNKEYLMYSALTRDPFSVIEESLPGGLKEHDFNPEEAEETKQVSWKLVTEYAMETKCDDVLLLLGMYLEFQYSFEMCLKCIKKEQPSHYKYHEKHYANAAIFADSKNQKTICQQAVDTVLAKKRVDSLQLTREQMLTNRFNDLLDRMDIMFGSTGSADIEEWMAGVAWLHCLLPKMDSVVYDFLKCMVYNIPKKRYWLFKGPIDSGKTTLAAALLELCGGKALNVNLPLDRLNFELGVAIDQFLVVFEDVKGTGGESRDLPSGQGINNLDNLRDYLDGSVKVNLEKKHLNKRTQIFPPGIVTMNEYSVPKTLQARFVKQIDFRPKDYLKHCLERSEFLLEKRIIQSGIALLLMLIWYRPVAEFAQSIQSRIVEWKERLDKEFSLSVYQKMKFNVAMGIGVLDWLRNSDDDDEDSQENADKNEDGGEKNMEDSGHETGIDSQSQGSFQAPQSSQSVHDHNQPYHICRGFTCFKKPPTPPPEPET

inhibition, inactive:
Cn1c(SCc2ccc([N+](=O)[O-])cc2)nc2c(c1=O)SCC2 3.17%
Fc1ccc2nc(N3CCOCC3)sc2c1 -1.3%
CC(C)c1ccc2nc(N)sc2c1 8.35%
Nc1nc2ccc(S(=O)(=O)c3ccc4nc(N)sc4c3)cc2s1 10.5%
c1ccc2sc(N3CCOCC3)nc2c1 20.2%
CC(Sc1nc2c(c(=O)[nH]1)CCCC2)C(=O)Nc1ccccc1C#N (stereo unspecified) 6.43%
O=C(N/N=C/c1cnc(N2CCOCC2)s1)c1ccccc1 11.5%
O=C(COc1ccccc1)NCC(=O)NC1=NCCS1 3.88%
COc1cc(/C=C/C(=O)OCC(=O)NC2CCS(=O)(=O)C2)ccc1O (stereo unspecified) 34%
COc1cc(/C=C/C(=O)OCC(=O)N(C)C2CCS(=O)(=O)C2)ccc1OC(F)F (stereo unspecified) -1.47%
Cc1ccc(NC(=O)CN(C)S(=O)(=O)c2ccc3[nH]c(=O)oc3c2)c(C)c1 10.9%
CC1CC(C)CN(CC(=O)N2CCc3[nH]c4ccccc4c3C2)C1 (stereo unspecified) -3.87%
Cc1ccc(/C=C2\SC(=S)N(C3CCS(=O)(=O)C3)C2=O)o1 (stereo unspecified) 9.87%
Cc1ccc(/C=C2/SC(=S)N(C3CCCCC3)C2=O)o1 31.8%
O=C1/C(=C/c2ccco2)SC(=S)N1C1CCS(=O)(=O)C1 (stereo unspecified) 33.6%
O=C1/C(=C\c2ccco2)SC(=S)N1C1CCS(=O)(=O)C1 (stereo unspecified) 22.2%
COc1ccc(C2C(C(=O)Nc3ccc(OC)c(OC)c3)c3ccccc3C(=O)N2C)cc1 (stereo unspecified) 5.35%
CCOC(=O)c1ccc(NC(=O)CN2CCN(Cc3ccccc3)CC2)cc1 -0.24%
O=C1NC(=O)/C(=C\c2cn(Cc3ccccc3F)c3ccccc23)N1 8.29%
C/C(=N\NC(=O)Cc1ccc(F)cc1)c1ccc(O)cc1 36.9%
COc1ccc(C(=O)N/N=C(\C)Cn2nc([N+](=O)[O-])cc2C)cc1 8.1%
COc1cc(C(=O)N/N=C(\C)c2ccc(NC(=O)Cc3ccccc3)cc2)ccc1O 37.2%
COc1cc(/C(C)=N/NC(=O)CN2CCN(S(=O)(=O)c3ccc(C)cc3)CC2)ccc1O 20.9%
C/C(=N\NC(=O)CCc1c(C)n[nH]c1C)c1ccc([N+](=O)[O-])cc1 3.31%
C/C(Cn1nc([N+](=O)[O-])cc1C)=N\NC(=O)c1ccc(C(C)(C)C)cc1 9.13%
COc1ccc(-c2noc(Cc3ccccc3OC)n2)cc1 5.97%
